{
  "source": "PubChem BioAssay",
  "note": "Active and inactive are the calls of the source.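 Rule for the calls, unless noted: active = hit in primary screen, with calcium signal over 5 SD above buffer well mean in both duplicates; inactive = the rest.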",
  "data": [
    {"tested_on": "TRPC4 (mouse), co-expressed with 5HT1a in HEK293", "assay": "calcium flux potentiators in TRPC4/5HT1a cells, confirmation, counter-screen for TRPC4 potentiator project, cell-based, second counter screen, HEK293 TRPC4/5HT1a, Fluo-4 (AID 434979;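 active = signal rise over 3 SD above mean of control wells given weak agonist, in both repeats and first screen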)", "settings": "Fluo-4 calcium flux, at 10 µM, serotonin added at its EC20 dose; stronger effect = higher value", "values": [
      {"smiles": "Cc1ccccc1Cn1c(=N)n(CC(O)c2ccco2)c2ccccc21", "note": "(stereo not drawn)", "outcome": "inactive"},
      {"smiles": "CN1CCN(c2ccc(NC(=O)c3ccc(-c4ccc(Cl)cc4)o3)cc2)CC1", "outcome": "inactive"},
      {"smiles": "COc1cc(C(F)(F)F)nc2c(Br)c(C(C)(C)C)nn12", "outcome": "inactive"},
      {"smiles": "Clc1cccc(C[n+]2cc(-c3ccccc3)n3c2CCC3)c1", "outcome": "inactive"},
      {"smiles": "COC(=O)c1ccc(CSc2nc3ccccc3c(=O)n2CC(C)C)o1", "outcome": "inactive"},
      {"smiles": "CN(C)c1ccc(NC(=O)CN2C3CCCC2CC(NC(=O)c2ccccc2)C3)cc1", "note": "(stereo not drawn)", "outcome": "inactive"},
      {"smiles": "Cc1ccn2c(CNCCCn3cccn3)c(C(=O)N3CCCCCC3)nc2c1", "outcome": "inactive"},
      {"smiles": "O=C(O)c1ccc(N/N=C/c2ccc(-c3cccc(Cl)c3)o2)cc1", "outcome": "inactive"},
      {"smiles": "NS(=O)(=O)c1ccc(CCNCc2ccccc2OCc2ccc(Cl)cc2)cc1", "outcome": "inactive"},
      {"smiles": "CCCCn1c(NCCO)nc2ccccc21", "outcome": "inactive"},
      {"smiles": "CCCOc1ccc(-c2nc(SCc3ccccc3)[nH]c(=O)c2C#N)cc1OC", "outcome": "inactive"},
      {"smiles": "NC(=O)c1nsc(C(=O)N(Cc2ccccc2Cl)C(C(=O)NCC2CCCO2)c2ccc(O)cc2)c1N", "note": "(stereo not drawn)", "outcome": "inactive"},
      {"smiles": "N#Cc1cccc2c1-c1ccccc1/C2=N/NC(N)=O", "outcome": "inactive"},
      {"smiles": "CCCn1c(NC(=O)c2ccc(Cl)c(S(=O)(=O)N3CCCC3)c2)nc2ccccc21", "potentiation": "6.75% (active)"},
      {"smiles": "CCOC(=O)C(C)Sc1nc2c(c(=O)[nH]c(=O)n2C)n1Cc1ccc(Cl)cc1", "note": "(stereo not drawn)", "outcome": "inactive"},
      {"smiles": "OCCNc1nc2ccccc2n1CCN1CCCCC1", "outcome": "inactive"},
      {"smiles": "Cc1cc(N2CCC(C)CC2)nc2cccc(O)c12", "outcome": "inactive"},
      {"smiles": "CCCN1C2=NCCN2c2cc(C)c(C)cc21", "outcome": "inactive"},
      {"smiles": "COc1ccc(C2NC(C(=O)O)Cc3c2[nH]c2ccccc32)cc1CN1CCN(c2ccc(F)cc2)CC1", "note": "(stereo not drawn)", "outcome": "inactive"},
      {"smiles": "COc1cc(CNC2CCCC2)cc(Cl)c1OCc1ccc(F)cc1", "outcome": "inactive"},
      {"smiles": "CC1CCN(C(C)C(=O)Nc2ccccc2-c2ccccc2)CC1", "note": "(stereo not drawn)", "outcome": "inactive"},
      {"smiles": "COc1cccc(C(=O)C2CCCN(Cc3cccn3-c3ccccn3)C2)c1", "note": "(stereo not drawn)", "outcome": "inactive"},
      {"smiles": "N=c1c2c(n(Cc3ccccc3)c3c1CCC3)CCC2", "outcome": "inactive"},
      {"smiles": "OCC1(CCCc2ccccc2)CCN(Cc2cc(F)ccc2F)CC1", "outcome": "inactive"},
      {"smiles": "N#Cc1c(NC(=O)C2CC(Cl)=CCC2C(=O)O)sc2c1CCCCC2", "note": "(stereo not drawn)", "outcome": "inactive"},
      {"smiles": "c1ccc2[nH]c(CCCCc3nc4ccccc4[nH]3)nc2c1", "outcome": "inactive"},
      {"smiles": "CN(C)CCN1C(=O)C2C(C(=O)Nc3cc(Cl)cc(Cl)c3)C3C=CC2(O3)C1C(=O)NC1CCCCC1", "note": "(stereo not drawn)", "outcome": "inactive"},
      {"smiles": "CCc1cccc(OCC(=O)Nc2ccc(C(=O)O)cc2NC(=O)COc2cccc(CC)c2)c1", "outcome": "inactive"},
      {"smiles": "CCc1ccc2nc(N=C(N)N)nc(C)c2c1", "outcome": "inactive"},
      {"smiles": "C=CCOc1ccc(Br)cc1CNC(C)(C)CO", "outcome": "inactive"},
      {"smiles": "O=c1c2ccccc2[nH]c(=S)n1CCN1CCN(Cc2ccccc2)CC1", "outcome": "inactive"},
      {"smiles": "CN(CC(=O)NC1CCCc2ccccc21)C1CCCCC1", "note": "(stereo not drawn)", "outcome": "inactive"},
      {"smiles": "Cc1cc(C(=O)N/N=C\\c2cc(C(C)(C)C)ccc2O)n[nH]1", "outcome": "inactive"},
      {"smiles": "CC1(C)CC2CC(C)(CN2C(=O)c2cc(-c3ccc(O)cc3)on2)C1", "note": "(stereo not drawn)", "outcome": "inactive"},
      {"smiles": "OCC1(Cc2ccccc2)CCCN(Cc2cnn(-c3ccccc3)c2)C1", "note": "(stereo not drawn)", "outcome": "inactive"},
      {"smiles": "CCOc1ccccc1CN1CCC(n2nccc2NC(=O)CCc2ccccc2)CC1", "outcome": "inactive"},
      {"smiles": "CCCOc1cccc(C(=O)NCCNC(=O)c2ccco2)c1", "outcome": "inactive"},
      {"smiles": "Brc1ccc(CN2C3=NCCCN3c3ccccc32)cc1", "outcome": "inactive"},
      {"smiles": "Cc1[nH]n(C)c(=O)c1C(=O)c1c(-c2c(Cl)cccc2Cl)noc1C", "outcome": "inactive"}
    ]},
    {"tested_on": "not listed separately", "assay": "calcium flux activation in mu-opioid HEK293 cells, confirmation, counter-screen for TRPC4 activator project, cell-based, HEK293 mu-opioid receptor line (AID 449723);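 note: counter screen cells carry the mu-opioid receptor alone and lack TRPC4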", "settings": "Fluo-4 calcium fluorescence, at 10 µM; stronger effect = higher value", "values": [
      {"smiles": "Cc1ccccc1Cn1c(=N)n(CC(O)c2ccco2)c2ccccc21", "note": "(stereo not drawn)", "outcome": "inactive"},
      {"smiles": "CN1CCN(c2ccc(NC(=O)c3ccc(-c4ccc(Cl)cc4)o3)cc2)CC1", "outcome": "inactive"},
      {"smiles": "COc1cc(C(F)(F)F)nc2c(Br)c(C(C)(C)C)nn12", "outcome": "inactive"},
      {"smiles": "Clc1cccc(C[n+]2cc(-c3ccccc3)n3c2CCC3)c1", "outcome": "inactive"},
      {"smiles": "COC(=O)c1ccc(CSc2nc3ccccc3c(=O)n2CC(C)C)o1", "outcome": "inactive"},
      {"smiles": "CN(C)c1ccc(NC(=O)CN2C3CCCC2CC(NC(=O)c2ccccc2)C3)cc1", "note": "(stereo not drawn)", "outcome": "inactive"},
      {"smiles": "Cc1ccn2c(CNCCCn3cccn3)c(C(=O)N3CCCCCC3)nc2c1", "outcome": "inactive"},
      {"smiles": "O=C(O)c1ccc(N/N=C/c2ccc(-c3cccc(Cl)c3)o2)cc1", "outcome": "inactive"},
      {"smiles": "NS(=O)(=O)c1ccc(CCNCc2ccccc2OCc2ccc(Cl)cc2)cc1", "outcome": "inactive"},
      {"smiles": "CCCCn1c(NCCO)nc2ccccc21", "outcome": "inactive"},
      {"smiles": "CCCOc1ccc(-c2nc(SCc3ccccc3)[nH]c(=O)c2C#N)cc1OC", "outcome": "inactive"},
      {"smiles": "NC(=O)c1nsc(C(=O)N(Cc2ccccc2Cl)C(C(=O)NCC2CCCO2)c2ccc(O)cc2)c1N", "note": "(stereo not drawn)", "outcome": "inactive"},
      {"smiles": "N#Cc1cccc2c1-c1ccccc1/C2=N/NC(N)=O", "outcome": "inactive"},
      {"smiles": "CCCn1c(NC(=O)c2ccc(Cl)c(S(=O)(=O)N3CCCC3)c2)nc2ccccc21", "outcome": "inactive"},
      {"smiles": "CCOC(=O)C(C)Sc1nc2c(c(=O)[nH]c(=O)n2C)n1Cc1ccc(Cl)cc1", "note": "(stereo not drawn)", "outcome": "inactive"},
      {"smiles": "OCCNc1nc2ccccc2n1CCN1CCCCC1", "outcome": "inactive"},
      {"smiles": "Cc1cc(N2CCC(C)CC2)nc2cccc(O)c12", "outcome": "inactive"},
      {"smiles": "CCCN1C2=NCCN2c2cc(C)c(C)cc21", "outcome": "inactive"},
      {"smiles": "COc1ccc(C2NC(C(=O)O)Cc3c2[nH]c2ccccc32)cc1CN1CCN(c2ccc(F)cc2)CC1", "note": "(stereo not drawn)", "outcome": "inactive"},
      {"smiles": "COc1cc(CNC2CCCC2)cc(Cl)c1OCc1ccc(F)cc1", "outcome": "inactive"},
      {"smiles": "CC1CCN(C(C)C(=O)Nc2ccccc2-c2ccccc2)CC1", "note": "(stereo not drawn)", "outcome": "inactive"},
      {"smiles": "COc1cccc(C(=O)C2CCCN(Cc3cccn3-c3ccccn3)C2)c1", "note": "(stereo not drawn)", "outcome": "inactive"},
      {"smiles": "N=c1c2c(n(Cc3ccccc3)c3c1CCC3)CCC2", "outcome": "inactive"},
      {"smiles": "OCC1(CCCc2ccccc2)CCN(Cc2cc(F)ccc2F)CC1", "outcome": "inactive"},
      {"smiles": "N#Cc1c(NC(=O)C2CC(Cl)=CCC2C(=O)O)sc2c1CCCCC2", "note": "(stereo not drawn)", "outcome": "inactive"},
      {"smiles": "c1ccc2[nH]c(CCCCc3nc4ccccc4[nH]3)nc2c1", "outcome": "inactive"},
      {"smiles": "CN(C)CCN1C(=O)C2C(C(=O)Nc3cc(Cl)cc(Cl)c3)C3C=CC2(O3)C1C(=O)NC1CCCCC1", "note": "(stereo not drawn)", "outcome": "inactive"},
      {"smiles": "CCc1cccc(OCC(=O)Nc2ccc(C(=O)O)cc2NC(=O)COc2cccc(CC)c2)c1", "outcome": "inactive"},
      {"smiles": "CCc1ccc2nc(N=C(N)N)nc(C)c2c1", "outcome": "inactive"},
      {"smiles": "C=CCOc1ccc(Br)cc1CNC(C)(C)CO", "outcome": "inactive"},
      {"smiles": "O=c1c2ccccc2[nH]c(=S)n1CCN1CCN(Cc2ccccc2)CC1", "outcome": "inactive"},
      {"smiles": "CN(CC(=O)NC1CCCc2ccccc21)C1CCCCC1", "note": "(stereo not drawn)", "outcome": "inactive"},
      {"smiles": "Cc1cc(C(=O)N/N=C\\c2cc(C(C)(C)C)ccc2O)n[nH]1", "outcome": "inactive"},
      {"smiles": "CC1(C)CC2CC(C)(CN2C(=O)c2cc(-c3ccc(O)cc3)on2)C1", "note": "(stereo not drawn)", "outcome": "inactive"},
      {"smiles": "OCC1(Cc2ccccc2)CCCN(Cc2cnn(-c3ccccc3)c2)C1", "note": "(stereo not drawn)", "outcome": "inactive"},
      {"smiles": "CCOc1ccccc1CN1CCC(n2nccc2NC(=O)CCc2ccccc2)CC1", "outcome": "inactive"},
      {"smiles": "CCCOc1cccc(C(=O)NCCNC(=O)c2ccco2)c1", "outcome": "inactive"},
      {"smiles": "Brc1ccc(CN2C3=NCCCN3c3ccccc32)cc1", "outcome": "inactive"},
      {"smiles": "Cc1[nH]n(C)c(=O)c1C(=O)c1c(-c2c(Cl)cccc2Cl)noc1C", "outcome": "inactive"}
    ]}
  ]
}
